Screens: PubChem BioAssay, National Center for Advancing Translational Sciences (NCATS)
Shown are actives, neighbours in structure and some others; about 2.2% of the full set was active somewhere.
Mito fusion act: blocks mitochondrial division or promotes mitochondrial fusion; S. cerevisiae fusion-defective mutant growth rescue, CellTiterGlo 48 h; Potency, µM (series often up to 46.1 µM), usual class: activators; 0.23% of 320,000 active; AID 485298; note: nearly all actives have a fitted effect of over 45% in size
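Read-out: ATP-based luminescence (CellTiterGlo, 10 min ambient) reporting growth of fusion-defective ts yeast after 48 hours at 37C on glycerol/ethanol YPEG medium in the presence of compound.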
FUS yeast rescue: suppressors of FUS proteinopathy in yeast; S. cerevisiae FUS-expressing, growth rescue, OD600, 24 h; Potency, µM (titrated, usually from 76.6 µM), hits mostly activators; 0.24% of 390,000 active; AID 1347120; note: nearly all actives have a fitted effect of over 55% in size
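Yeast expressing FUS under galactose induction, OD 0.005 in 2% galactose medium; compounds in a dilution series, 24 h at 30C. Growth rescue by absorbance at 600 nm; CP55940 positive control, DMSO negative.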
Abeta yeast res: A-beta toxicity reversal in yeast; Potency, µM (series often up to 46.1 µM), actives largely listed as activators; yeast expressing A-beta42, growth rescue, OD600, 48 h; response scale: 0% DMSO, 100% iron-clioquinol control; 0.063% of 410,000 active; note: nearly all actives have a fitted effect of over 55% in size
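Yeast growth medium received pinned compounds, then yeast cells expressing toxic A-beta were added; plates incubated at 30 C for 48 hr. Growth read as absorbance at 600 nm, normalized to DMSO and equimolar FeCl3 plus clioquinol controls.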
aSyn rescue: alpha-synuclein toxicity inhibition in yeast; Yeast expressing alpha-synuclein, growth rescue, BacTiter-Glo, 24 h; AID 652106; Potency, µM (top dose mostly 46.1 µM), usual class: activators; 0.14% of 370,000 active; note: nearly all actives have a fitted effect of over 65% in size
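Rescue of yeast growth: cells expressing toxic alpha-synuclein, induced in galactose at OD600 0.02, incubated with compound 24 h at 30 C. ATP luminescence quantified growth; inhibitors of toxicity appear as activators.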
TDP-43 yeast inh: TDP-43 toxicity inhibition in yeast; TDP-43 expressing yeast growth rescue, BacTiter-Glo, 24 h; Potency, µM (titrated, usually from 46.1 µM), actives largely listed as activators; 1.8% of 410,000 active; AID 652104; note: nearly all actives have a fitted effect of over 50% in size
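Cell-based yeast growth screen: TDP-43 expression induced in galactose, inoculum OD600=0.02 after raffinose pregrowth to mid-log. Read-out BacTiter-Glo luminescence at 24 hr, 30 deg C; inhibition of toxicity seen as signal increase.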
A number is an active result; – = inactive; ? = inconclusive; · = not tested or not shown. Calls come from the whole dose curve; as a rule, active = well fitted curve in the direction sought with a large enough effect; inconclusive = small, poorly fitted or top-dose-only effect, or another doubt; inactive = no such curve, though single readings can be large; an effect the other way counts as inactive or inconclusive.

SMILES | Mito fusion act | FUS yeast rescue | Abeta yeast res | aSyn rescue | TDP-43 yeast inh
Cc1ccc(NC(=O)c2sc3ncnc(N4CCN(c5ccccn5)CC4)c3c2C)c(C)c1 | 12.6µM | – | – | – | –
Cc1ccccc1-n1c(SCC(=O)c2cc(C)n(C)c2C)nnc1-c1cccnc1 | – | – | – | – | –
Cc1ccc(C(=O)Nc2ccccc2NC(=O)c2ccc(C)o2)o1 | – | – | – | – | –
CN(c1ccccc1)S(=O)(=O)c1ccc(NC(=O)c2ccccc2)cc1 | 22µM | · | – | – | –
CCn1c2ccccc2c2nnc(SCC(N)=O)nc21 | – | – | – | – | –
CN1CCN(c2ccnc(N(C)CCCCCCN)n2)CC1 | · | · | · | – | ·
CN(C(=O)CSc1ncnc2sccc12)C1CCCCC1 | – | · | – | – | ?
CCOC(=O)c1c(C)oc2nc(C)nc(Nc3cc(C)ccc3OC)c12 | · | – | – | · | –
CC(=O)c1ccc(Sc2ccccc2)c([N+](=O)[O-])c1 | ? | – | – | – | 11µM
Cc1ccc(CNC(=O)c2oc3ccc(S(=O)(=O)N4CCCC(C)C4)cc3c2C)cc1 (stereo unspecified) | · | ? | – | · | –
COc1ccc(-c2nc(CCNC(=O)c3c(F)cccc3Cl)cs2)cc1 | · | – | – | · | 18µM
CCC(=O)N1CCN(c2ccc(Cl)cc2NC(=O)c2ccc3c(c2)OCCO3)CC1 | – | ? | – | – | 25.1µM
CC(=O)NC(c1ccc(N(C)C)cc1)c1cc(Cl)c2cccnc2c1O (stereo unspecified) | · | – | – | – | 28µM
Cc1cc(C)c(S(=O)(=O)N2CCN(C(=O)c3ccc(-n4nc(C)c(Cl)c4C)cc3)CC2)c(C)c1 | · | 15.8µM | – | – | ?
O=[N+]([O-])c1cccc(-c2c(-c3ccccc3)ncc3cc(F)ccc23)c1 | ? | – | – | – | 28µM
Cc1ccc2onc(CC(=O)Nc3cc(F)ccc3F)c2c1 | · | – | – | · | 10µM
COc1ccc(C)cc1NC1(c2ccccc2)C(=O)c2ccccc2C1=O | · | – | ? | – | –
CCC(=O)NC(c1cccs1)c1cc(Cl)c2cccnc2c1O (stereo unspecified) | – | – | – | – | –
O=c1c2c3c(sc2nc2n1CCC2)CCCC3 | – | – | – | – | –
COc1cc2cc(CCCOC(=O)c3ccc(F)cc3)oc(=O)c2cc1OC | – | – | – | – | 20µM
CNC(=S)N/N=C(\C)c1ccc(Cl)s1 | – | – | ? | – | 14.1µM
Cn1c(=O)c2c(-c3ccc(Cl)cc3)ccnc2n(C)c1=O | · | – | – | · | –
CCOC(=O)c1c(NC(=O)COC(=O)c2cccc([N+](=O)[O-])c2)sc(C(=O)N(C)C)c1C | · | – | 13µM | – | –
O=C(CSc1nccn1Cc1ccc(F)cc1)NCc1ccc(F)cc1 | · | – | – | – | –
Cc1ccc2oc(-c3ccc(C)c(NC(=O)COc4ccc(Cl)cc4)c3)nc2c1 | · | · | · | – | ·
SMILES | Mito fusion act | FUS yeast rescue | Abeta yeast res | aSyn rescue | TDP-43 yeast inh
Brc1ccc(CSc2ccc3nnc(-c4cccnc4)n3n2)cc1 | – | – | – | – | 16µM
CCOC(=O)c1c(C)oc2nc(C)nc(NCc3cccc(Cl)c3)c12 | · | – | – | · | –
O=C(Nc1nc2c(Cl)ccc(Cl)c2s1)c1ccco1 | – | – | – | – | ?
O=C(CCSCc1ccc(Cl)cc1)NCCc1ccccc1 | – | – | – | – | –
O=C1C=C(c2cccc(CO)c2)C[C@@H](c2ccc3c(c2)OCO3)C1 | – | – | – | – | 20µM
Cc1ccc(-c2nc(-c3cc4cc(Cl)ccc4oc3=O)sc2C)cc1 | · | · | · | – | ·
COC(=O)CN(C)C1CC(=O)N(c2ccc(Cl)cc2)C1=O (stereo unspecified) | – | – | – | – | 18µM
CC1CCN(C(=O)c2ccc(-c3ccccc3Cl)o2)CC1 | 16µM | – | – | – | –
CC(=O)N1CCc2c(sc3c2c(=O)n(-c2cc(Cl)ccc2C)c(=O)n3C)C1 | · | – | – | · | –
N#Cc1cccc(NC(=O)OCCCN2CCC3(CCCCC3)C2=O)c1 | · | – | · | · | ·
CC1CCN(C(=S)SCc2nc(N)nc(Nc3ccccc3)n2)CC1 | – | ? | 22µM | – | ?
Cc1ccccc1Nc1c(-c2ccccn2)nc2c(C)cccn12 | – | – | 11.2µM | – | –
CSc1ccccc1C(=O)NCCS(=O)(=O)N1CCN(c2ccc(F)cc2)CC1 | – | – | – | – | –
